Reference: PMC3218832

Legend:
Experiment in all cases: protein binding microarray; high values mean tight binding
Details in all cases: dsDNA, one strand shown
RELARELA (p65 homodimer) = RELARELA (p65 homodimer) (Homo sapiens, UniProt Q04206 1-307)
p50p50 homodimer = p50p50 homodimer (Homo sapiens, UniProt P19838 7-356)
p52p52 homodimer = molecular target: T1, p52p52 homodimer (Homo sapiens, UniProt Q00653 4-332)
T1 sequence: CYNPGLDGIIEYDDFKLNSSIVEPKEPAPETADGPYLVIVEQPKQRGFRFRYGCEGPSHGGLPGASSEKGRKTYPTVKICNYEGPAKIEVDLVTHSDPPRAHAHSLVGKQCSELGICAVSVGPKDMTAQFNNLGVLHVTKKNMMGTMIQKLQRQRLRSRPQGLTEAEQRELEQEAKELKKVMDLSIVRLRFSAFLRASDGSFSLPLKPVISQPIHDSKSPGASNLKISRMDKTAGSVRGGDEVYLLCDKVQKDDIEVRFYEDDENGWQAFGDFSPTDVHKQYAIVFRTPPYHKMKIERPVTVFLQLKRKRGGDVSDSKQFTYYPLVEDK

[1] = molecular target: RELA (p65) subunit of heterodimer;p50 subunit (Homo sapiens;Homo sapiens, UniProt Q04206;P19838 1-307;7-356)
Chain of RELA (p65) subunit of heterodimer;p50 subunit (Q04206 1-307, chain 1 of 2): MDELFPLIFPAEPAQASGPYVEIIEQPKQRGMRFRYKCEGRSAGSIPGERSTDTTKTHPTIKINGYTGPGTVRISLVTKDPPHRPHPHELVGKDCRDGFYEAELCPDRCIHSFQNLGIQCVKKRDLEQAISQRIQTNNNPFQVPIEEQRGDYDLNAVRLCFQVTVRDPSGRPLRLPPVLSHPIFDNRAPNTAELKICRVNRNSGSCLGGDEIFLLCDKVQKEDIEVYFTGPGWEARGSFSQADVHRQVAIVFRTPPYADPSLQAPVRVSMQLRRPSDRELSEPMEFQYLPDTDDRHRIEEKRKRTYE
Chain of RELA (p65) subunit of heterodimer;p50 subunit (P19838 7-356, chain 2 of 2): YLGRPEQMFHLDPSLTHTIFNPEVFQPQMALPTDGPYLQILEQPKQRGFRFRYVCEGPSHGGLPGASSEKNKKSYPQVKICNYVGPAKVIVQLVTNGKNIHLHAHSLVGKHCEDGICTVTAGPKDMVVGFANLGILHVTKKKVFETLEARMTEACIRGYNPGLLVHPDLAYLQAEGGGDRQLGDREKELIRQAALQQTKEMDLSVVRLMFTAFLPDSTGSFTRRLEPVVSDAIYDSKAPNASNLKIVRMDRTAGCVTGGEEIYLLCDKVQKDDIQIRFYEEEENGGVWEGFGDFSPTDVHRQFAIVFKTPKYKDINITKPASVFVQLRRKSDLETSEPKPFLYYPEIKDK

[2] = molecular target: RELA (p65) subunit of heterodimer;p52 subunit (Homo sapiens;Homo sapiens, UniProt Q04206;Q00653 1-307;4-332)
RELB subunit;p50 subunit = RELB subunit;p50 subunit (Homo sapiens;Homo sapiens, UniProt Q01201;P19838 120-401;7-356)
RELB subunit;p52 subunit = molecular target: T2, RELB subunit;p52 subunit (Homo sapiens;Homo sapiens, UniProt Q01201;Q00653 120-401;4-332)
T2 sequence 1: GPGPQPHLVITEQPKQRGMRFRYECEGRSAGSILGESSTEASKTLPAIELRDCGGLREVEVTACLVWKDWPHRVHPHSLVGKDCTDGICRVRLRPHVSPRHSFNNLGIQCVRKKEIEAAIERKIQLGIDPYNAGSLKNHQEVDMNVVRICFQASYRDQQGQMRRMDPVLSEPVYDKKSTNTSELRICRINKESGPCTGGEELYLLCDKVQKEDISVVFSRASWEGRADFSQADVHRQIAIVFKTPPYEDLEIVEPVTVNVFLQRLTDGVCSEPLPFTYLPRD
T2 sequence 2: T1 sequence

[3] = molecular target: C-Rel subunit;p50 subunit (Homo sapiens;Homo sapiens, UniProt Q04864;P19838 1-285;7-356)
[4] = molecular target: T3, C-Rel subunit;p52 subunit (Homo sapiens;Homo sapiens, UniProt Q04864;Q00653 1-285;4-332)
T3 sequence 1: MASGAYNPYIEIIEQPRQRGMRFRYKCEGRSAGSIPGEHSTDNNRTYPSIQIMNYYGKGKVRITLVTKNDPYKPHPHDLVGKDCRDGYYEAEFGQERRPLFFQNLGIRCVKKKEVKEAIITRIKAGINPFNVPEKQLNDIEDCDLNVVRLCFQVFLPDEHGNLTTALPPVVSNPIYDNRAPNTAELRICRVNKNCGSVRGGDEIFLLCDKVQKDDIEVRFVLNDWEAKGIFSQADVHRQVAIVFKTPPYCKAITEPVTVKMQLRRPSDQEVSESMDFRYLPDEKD
T3 sequence 2: T1 sequence

Chain of p50p50 homodimer (P19838 7-356): as the sequence (P19838 7-356, chain 2 of 2) above
Chain of RELARELA (p65 homodimer) (Q04206 1-307): as the sequence (Q04206 1-307, chain 1 of 2) above

Row | Sequence | binding signal (RELARELA (p65 homodimer)) | binding signal (p50p50 homodimer) | binding signal (p52p52 homodimer) | binding signal [1] | binding signal [2] | binding signal (RELB subunit;p50 subunit) | binding signal (RELB subunit;p52 subunit) | binding signal [3] | binding signal [4]
1 | CGAAGCATCCT | -1.05 z-score | -3.51 z-score | -0.775 z-score | -1.25 z-score | -1.09 z-score | -1.1 z-score | -1.02 z-score | -1.65 z-score | -1 z-score
2 | GGAAATGTCCC | 1.93 z-score | 0.902 z-score | 1.14 z-score | 1.27 z-score | 1.05 z-score | 0.938 z-score | 0.986 z-score | 0.9 z-score | 0.975 z-score
3 | GGGTAAGTCCT | 1.28 z-score | 0.161 z-score | 1.41 z-score | 0.335 z-score | 0.851 z-score | 0.207 z-score | 0.217 z-score | 0.357 z-score | 0.997 z-score
4 | CAGATGTTCCT | -0.208 z-score | -2.01 z-score | -0.586 z-score | -0.746 z-score | -0.87 z-score | -1.02 z-score | -0.843 z-score | -1.15 z-score | -0.842 z-score
5 | GGGGTCTCCCT | 0.447 z-score | 0.727 z-score | 1.4 z-score | 1.01 z-score | 1.15 z-score | 0.85 z-score | 1.05 z-score | 0.709 z-score | 1.16 z-score
6 | GGGTAACCCCT | 1.23 z-score | 0.71 z-score | 1.97 z-score | 1.42 z-score | 1.8 z-score | 0.672 z-score | 1.45 z-score | 0.858 z-score | 1.95 z-score
7 | AAGTTGTTCCT | -0.106 z-score | -1.19 z-score | -0.438 z-score | -0.58 z-score | -0.753 z-score | -0.971 z-score | -0.787 z-score | -0.889 z-score | -0.685 z-score
8 | CAGTGCATCCT | -0.475 z-score | -2.12 z-score | -0.705 z-score | -0.986 z-score | -0.986 z-score | -1.19 z-score | -1.04 z-score | -1.59 z-score | -0.988 z-score
9 | GAGATGATCCT | -0.876 z-score | -1.5 z-score | -0.697 z-score | -0.978 z-score | -1.06 z-score | -1.27 z-score | -1.16 z-score | -1.84 z-score | -1.11 z-score
10 | AAATACGTCCC | 0.519 z-score | 0.264 z-score | 0.547 z-score | 0.144 z-score | 0.183 z-score | 0.285 z-score | 0.334 z-score | 0.368 z-score | -0.029 z-score
11 | CAATGTCTCCC | -0.338 z-score | -0.647 z-score | -0.276 z-score | -0.405 z-score | -0.499 z-score | -0.294 z-score | -0.275 z-score | -0.53 z-score | -0.561 z-score
12 | AAATGCCCCCC | 0.508 z-score | 1.24 z-score | 0.957 z-score | 1.43 z-score | 1.32 z-score | 1.4 z-score | 1.57 z-score | 1.28 z-score | 0.954 z-score
13 | AAAGTTGCCCC | 1 z-score | 0.606 z-score | 0.147 z-score | 0.949 z-score | 0.337 z-score | 0.677 z-score | 0.595 z-score | 1.26 z-score | 0.617 z-score
14 | CGGGGACCCCT | -0.0408 z-score | 0.724 z-score | 0.639 z-score | 0.43 z-score | 0.693 z-score | 0.578 z-score | 0.906 z-score | 0.478 z-score | -0.0336 z-score
15 | AGGATCTCCCC | 0.594 z-score | 1.02 z-score | 0.969 z-score | 1.28 z-score | 1.04 z-score | 1.22 z-score | 0.999 z-score | 0.853 z-score | 0.953 z-score
16 | AAGATCTCCCT | 0.0704 z-score | 1.15 z-score | 0.499 z-score | 0.913 z-score | 0.528 z-score | 1.16 z-score | 1.02 z-score | 0.475 z-score | 0.202 z-score
17 | AGATTACTCCT | -0.0935 z-score | -1.24 z-score | -0.548 z-score | -0.691 z-score | -0.875 z-score | -1.01 z-score | -0.843 z-score | -1.01 z-score | -0.848 z-score
18 | AGAAAATCCCT | 1.08 z-score | 1.27 z-score | 1.8 z-score | 1.28 z-score | 1.37 z-score | 1.49 z-score | 1.61 z-score | 1.12 z-score | 1.62 z-score
19 | CGGATCTTCCT | 0.45 z-score | -1.67 z-score | -0.691 z-score | -0.69 z-score | -0.836 z-score | -1.21 z-score | -0.889 z-score | -0.859 z-score | -0.666 z-score
20 | CAAGAGATCCT | -0.295 z-score | -1.92 z-score | -0.611 z-score | -1.27 z-score | -1.22 z-score | -0.959 z-score | -0.999 z-score | -1.42 z-score | -1.16 z-score
21 | CGGTATGTCCT | 0.15 z-score | -0.81 z-score | -0.37 z-score | -0.663 z-score | -0.702 z-score | -0.895 z-score | -0.675 z-score | -0.815 z-score | -0.489 z-score
22 | AAGTGTGTCCT | -0.0699 z-score | -1.1 z-score | -0.57 z-score | -0.888 z-score | -0.62 z-score | -0.808 z-score | -0.709 z-score | -0.908 z-score | -0.763 z-score
23 | CAGATACTCCC | -0.1 z-score | -0.181 z-score | -0.309 z-score | -0.154 z-score | -0.498 z-score | -0.145 z-score | -0.637 z-score | -0.312 z-score | -0.374 z-score
24 | AGGTACGCCCC | -0.0324 z-score | 0.221 z-score | 0.402 z-score | 0.321 z-score | 0.526 z-score | 0.233 z-score | 0.441 z-score | 0.444 z-score | 0.674 z-score
25 | CAATGTTCCCT | 0.185 z-score | 0.396 z-score | 0.137 z-score | -0.019 z-score | -0.0733 z-score | 0.0726 z-score | 0.0791 z-score | 0.0457 z-score | -0.175 z-score
26 | GGAGTGACCCC | -0.389 z-score | -0.505 z-score | -0.461 z-score | -0.353 z-score | -0.178 z-score | -0.399 z-score | -0.304 z-score | -0.367 z-score | -0.254 z-score
27 | GAATTCCTCCC | 0.897 z-score | -0.0187 z-score | -0.00969 z-score | 0.17 z-score | 0.0178 z-score | -0.14 z-score | -0.0714 z-score | 0.325 z-score | 0.177 z-score
28 | GAAAACATCCC | 0.244 z-score | -0.173 z-score | -0.106 z-score | -0.0842 z-score | -0.0683 z-score | -0.24 z-score | -0.321 z-score | -0.174 z-score | -0.211 z-score
29 | GAAAGTTCCCT | 0.999 z-score | 1.15 z-score | 1.11 z-score | 1.12 z-score | 1.03 z-score | 0.985 z-score | 0.987 z-score | 0.705 z-score | 0.73 z-score
30 | CAAATCTCCCT | 0.0987 z-score | 1.24 z-score | 0.832 z-score | 1.06 z-score | 1.05 z-score | 1.35 z-score | 1.4 z-score | 0.664 z-score | 1.06 z-score
